Tau fluor cs: counter-screen for tau fibril formation inhibitors; hit rate 0.93% among 280,000; Potency, µM (top dose mostly 57.7 µM), for inactives: at the top dose activity change, negative = decrease; tau K18 P301L Alexa594 fluorescence, heparin fibrillization; also: potency is read from the fitted curve at half-maximal effect; nearly all actives have a fitted effect of over 55% in size
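Human tau K18 P301L (15 uM unlabeled, 0.24 uM Alexa 594-labeled) in 100 mM sodium acetate pH 7 with 20 uM heparin, 6 hr at 37 C. ThT 30 uM added, 1 hr ambient; Alexa 594 FP and total fluorescence read at 555/632 nm.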
Sfp PPTase inh: blocks B. subtilis Sfp PPTase activity | Q9F4F7 | Biochemical Sfp PPTase activity, qHTS | Potency, µM, for the others: largest response in the series, negative = inhibition, actives largely listed as inhibitors | hit rate 3.5% among 310,000 | AID 1490;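 also: the enzyme is Sfp with the accession as filed and its product quenches rhodamine fluorescence; potency is read from the fitted curve at half-maximal effect; 0% = enzyme reaction without inhibitor and -100% = no enzyme wells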
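Compounds were incubated with enzyme (final 15 nM) for 15 min at room temperature before substrate addition started the reaction. Fluorescence at 525 nm excitation, 598 nm emission was recorded immediately and after 30 minutes.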
Tau ThT inhib: blocks human tau fibril formation measured by thioflavin T; recombinant tau K18 P301L, heparin-induced fibrillization, ThT fluorescence; hit rate 2.1% among 270,000; P10636; Potency, µM (titrated, usually from 57.4 µM), for the others: at the highest dose activity, negative = inhibition, usual class: inhibitors; also: potency is read from the fitted curve at half-maximal effect; nearly all actives have a fitted effect of over 55% in size
Target sequence (P10636 561-689 P618L limits assumed): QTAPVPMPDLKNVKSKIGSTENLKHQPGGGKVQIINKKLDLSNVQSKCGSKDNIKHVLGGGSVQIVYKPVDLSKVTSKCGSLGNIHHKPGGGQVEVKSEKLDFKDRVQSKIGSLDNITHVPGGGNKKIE
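Using a mix of unlabeled (15 uM) and Alexa 594-labeled (0.24 uM) tau K18 P301L, heparin-triggered fibrillization over 6 hr at 37 C was scored by ThT fluorescence.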
Tau fibril FP: tau fibrillization inhibition (FP); P10636; K18 P301L tau heparin fibrillization, Alexa594 FP, 6 h; Potency, µM (top dose mostly 57.7 µM), for the others: at the highest dose activity, negative = inhibition, usual class: inhibitors; hit rate 0.39% among 280,000; AID 1468; also: potency is read from the fitted curve at half-maximal effect; nearly all actives have a fitted effect of over 55% in size
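Compound effects on tau fibrillization are measured by Alexa 594 fluorescence polarization (ex 555, em 632 nm). K18 P301L tau is used at 15 uM with 0.24 uM labeled tracer, and 20 uM heparin induces aggregation over 6 hr at 37 C.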
Coupling enz: coupling enzyme interference in Giardia aldolase counter-screen | activity change, negative = inhibition, % at 58.2 µM, hits read low | coupling enzyme system counterscreen, AmpLite Red fluorescence | hit rate 0.67% among 290,000; in the data active = activity change below about -30%
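Counterscreen lacking aldolase: glyceraldehyde-3-phosphate coupling-enzyme reagent preincubated 10 min at RT with compound (at 57.5 uM final), then substrate/coupling system with AmpLite Red added; fluorescence read at 525/598 nm after 20 min RT.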
KDM4E inh: inhibitors of human JMJD2E histone demethylase. B2RXH2. JMJD2E catalytic domain, FDH-coupled NADH fluorescence (FDH is formaldehyde dehydrogenase). Potency, µM (highest dose often 57.1 µM), without a hit: at the top dose activity change, negative = inhibition, usual class: inhibitors. hit rate 1.6% among 230,000; active = well fitted inhibition curve with a large enough effect, not every such curve was filed as active; inconclusive = small, poorly fitted or top-dose-only effect, or another doubt; inactive = no such curve, though single readings can be large or run the other way;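 also: potency is read from the fitted curve at half-maximal effect; 0% = wells with enzyme and -100% = buffer wells without enzyme; nearly all actives have a fitted effect of over 50% in size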
Target sequence (B2RXH2 1-337 limits assumed): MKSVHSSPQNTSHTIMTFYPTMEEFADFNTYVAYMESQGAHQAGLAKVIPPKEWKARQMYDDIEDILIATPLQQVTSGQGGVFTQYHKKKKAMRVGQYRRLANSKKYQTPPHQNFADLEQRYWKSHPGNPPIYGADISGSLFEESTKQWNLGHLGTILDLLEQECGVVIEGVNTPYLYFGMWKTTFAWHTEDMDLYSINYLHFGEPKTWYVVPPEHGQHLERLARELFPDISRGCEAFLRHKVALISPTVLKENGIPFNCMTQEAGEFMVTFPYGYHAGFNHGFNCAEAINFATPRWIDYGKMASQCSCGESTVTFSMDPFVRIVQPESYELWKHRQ
Sfp PPTase conf: confirmation of Bacillus subtilis Sfp PPTase inhibitors; hit rate 79% among 380; AID 2701; shares compounds with Sfp PPTase inh; Sfp PPTase enzymatic assay, qHTS titration; Potency, µM (highest dose often 114 µM), for inactives: top-dose activity change, negative = inhibition, actives largely listed as inhibitors;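 also: potency is read from the fitted curve at half-maximal effect; plate controls were uninhibited Sfp reaction for no effect and no enzyme control for full effect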
Target sequence (Q9F4F7 whole entry, looked up): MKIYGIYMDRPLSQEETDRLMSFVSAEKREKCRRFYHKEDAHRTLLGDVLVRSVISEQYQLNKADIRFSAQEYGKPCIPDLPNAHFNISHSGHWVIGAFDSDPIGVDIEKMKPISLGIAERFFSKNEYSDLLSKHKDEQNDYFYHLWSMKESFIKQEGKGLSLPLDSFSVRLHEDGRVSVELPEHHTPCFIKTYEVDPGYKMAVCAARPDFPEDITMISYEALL
Sfp PPTase gel: Inhibits B. subtilis Sfp phosphopantetheinylation; shares compounds with Sfp PPTase inh; purified Sfp, gel-based phosphopantetheinylation read-out; Potency, µM, most hits filed as inhibitors; hit rate 20% among 210;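 active = potency below 100 µM; inconclusive = dose-dependent response but potency above 100 µM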;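 also: band intensities scaled against SCH202676 control wells before curve fitting; potency is an IC50 for inhibitors of Sfp transfer activity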
An asterisk follows results filed as active; i = inactive; ? = inconclusive; . = no result given; ! = not active in a repeat; [ ] = another dose, or the depositor's remark. Sampled rows, rich in hits. Any-hit rate of the full collection: about 5.3%. Unless noted, calls follow the shape of the dose curve; as a rule, active = well fitted curve in the direction sought with a large enough effect; inconclusive = small, poorly fitted or top-dose-only effect, or another doubt; inactive = no such curve, though single readings can be large; an effect the other way counts as inactive or inconclusive. Unless noted, % is scaled to controls: 0 for no effect and ±100 for the full control effect.

SMILES	Tau fluor cs	Sfp PPTase inh	Tau ThT inhib	Tau fibril FP	Coupling enz	KDM4E inh	Sfp PPTase conf	Sfp PPTase gel
O=C(CSc1nc(-c2ccccc2)nc2c1Cc1ccccc1O2)N1CCCCC1	0%	.	1%	-17%	.	.	.	.
On1c2c(c3c4nonc4ccc31)CCCC2	?	45µM*	7.9µM*	?	-60*	-10%	66µM*	.
Nc1c(C(=O)Nc2ccccc2F)sc2nc(-c3ccco3)ccc12	?	4µM*	?	0%	0	?	1.7µM*	.
OC[C@@H](O)C(O)[C@H](O)[C@H](O)CO (stereo partly specified)	.	12%	.	.	-2	.	.	.
Clc1ccc(Cn2c(CN3CCCC3)nc3ccccc32)cc1	?	79µM*!	-14%	?	-13	8%	-2%	i
Cc1nc2sc3c(c2c(=O)o1)CCC3	2%	16µM*	2%	7%	-5	-2%	?	?
CCOC(=O)c1c(C)[nH]c(CCC(=O)NCc2ccc(CC)cc2)c1C	-11%	.	-11%	3%	.	.	.	.
COc1ccc(C2C(C#N)=C(N)SC(N)=C2C#N)cc1OC	-11%	?	-8%	-10%	-25	-28%	.	.
O=C(CC(Nc1ccc(Cl)cc1)C(=O)O)c1ccccc1 (stereo unspecified)	-8%	7.1µM*	-7%	2%	0	20%	?	?
COc1ccc(NC(=O)C(=O)Nc2cccc3cccnc23)cc1OC	.	3%	.	.	1	.	.	.
Cc1ccc(/C=C/C(=O)NCCc2ccccc2)o1	.	7.9µM*	.	.	5	.	19µM*	.
O=C(c1cc(C(F)(F)F)cc(C(F)(F)F)c1)N1CCC2(CC1)CN(c1ccccn1)C2	.	14%	.	.	0	.	.	.
O=C(Nc1ccccc1)Nc1cccc(NC(=O)Nc2ccccc2)c1F	.	11%	.	.	0	.	.	.
Cc1cc(=O)oc2cc(O)c(O)cc12	-10%	4%	-3%	-2%	-2	?	.	.
O=C(CC(Nc1ccccc1Cl)C(=O)O)c1ccccc1 (stereo unspecified)	-11%	4µM*	?	?	4	-24%	13µM*	?
CCc1ccc(-n2c(=O)c3c4c(sc3n(Cc3cc(=O)n5c(C)cccc5n3)c2=O)CCC4)cc1	5%	.	-14%	14%	.	.	.	.
COc1cccc(C(c2sc3ncnn3c2O)N2CCN(C(=O)c3ccco3)CC2)c1 (stereo unspecified)	5%	16%	0%	10%	0	0%	.	.
Nc1ncnc2c1nc(Br)n2C1O[C@H]2COP(=O)(O)O[C@@H]2C1O (stereo partly specified)	4%	.	1%	?	.	1%	.	.
O=[N+]([O-])c1ccc2nc(-c3ccc(Cl)cc3)[nH]c2c1	?	0.35µM*	?	8%	-20	2%	-3%	56µM*
COc1ccc2sc(N(Cc3cccnc3)C(=O)c3ccc4c(c3)OCCO4)nc2c1	-17%	.	-6%	0%	.	.	.	.
COc1cc2nc(N3CCN(C(=O)C4CCCO4)CC3)nc(N)c2cc1OC (stereo unspecified)	5%	56µM*!	5%	3%	-50*!	28µM*	0%	?
O=C(c1ccc(CS(=O)(=O)c2c(Cl)cccc2Cl)o1)N1CCN(c2ccccc2)CC1	-23%	.	-7%	6%	.	.	.	.
CN1CCN2c3ccccc3Cc3ccccc3C2C1 (stereo unspecified)	-8%	45µM*!	-6%	5%	-3	5%	?	?
COc1ccc(NC(=O)c2ccc3c(c2)N(C)CCS3)cc1	.	9%	.	.	0	.	.	.
CN(C)CCCN(C(=O)/C=C/c1cccs1)c1nc2c(F)cccc2s1	-15%	-20%	-17%	-11%	2	2%	.	.
SMILES	Tau fluor cs	Sfp PPTase inh	Tau ThT inhib	Tau fibril FP	Coupling enz	KDM4E inh	Sfp PPTase conf	Sfp PPTase gel
Clc1ccccc1-c1nnc2sc(CCc3ccccc3)nn12	-17%	13µM*	?	-9%	0	1%	12µM*	.
N#C/C(=C/c1ccc(N2CCCCCC2)o1)c1ccc(Cl)cc1	?	5µM*	25µM*	?	-20	-28%	19µM*	.
O=C(O)c1cc(=O)c2c3nc4ccccc4oc-3cc(=O)c2[nH]1	.	45µM*	.	.	.	.	53µM*	.
Cn1ncc2c(c(SCc3ccc(Cl)cc3Cl)nn2C)c1=O	-14%	25µM*	?	-11%	1	-26%	17µM*	.
CCOC(=O)Cc1csc(N)n1	-8%	2%	-8%	0%	1	4%	.	.
COc1cc2c(cc1OC)C(c1c[nH]c3ccccc13)NCC2 (stereo unspecified)	-18%	26%	-9%	-2%	1	-29%	.	.
CC(C)(C)c1ccc(OCCC(=O)NCCc2ccc(S(N)(=O)=O)cc2)cc1	.	20µM*	.	.	.	.	12%	.
Cc1ccc(/C(C#N)=C\c2ccc(N3CCOCC3)o2)cc1	?	1.4µM*	10µM*	?	-25	16µM*	13µM*	i
O=C(O)c1nn(CC(=O)N2CCC(Cc3ccccc3)CC2)c(=O)c2ccccc12	.	-12%	.	.	2	.	.	.
O=C(c1ccccc1O)N1CCOCC1	-6%	12%	-7%	-2%	0	4%	.	.
O=C(c1cccc(F)c1)N1CCC[C@@]2(CCN(c3ccccc3)C2)C1	.	-9%	.	.	-4	.	.	.
Cc1ccc(C)c(S(=O)(=O)Nc2ccc(O)c(Sc3ncn[nH]3)c2)c1	-23%	?	.	-5%	-27	-11%	.	.
COc1ccccc1NS(=O)(=O)c1cc(NC(=O)c2cnccn2)ccc1N1CCOCC1	-29%	-7%	-13%	4%	3	-2%	.	.
COC(=O)Nc1sc2c(c1C(N)=O)CCC(C)C2 (stereo unspecified)	-13%	3.5µM*	?	-10%	-12	-10%	15µM*	.
CCN(CC)S(=O)(=O)c1ccc2c(c1)nc(CCC(=O)O)n2C	-9%	20µM*	-17%	-14%	3	11%	47µM*	.
Nc1nc(NCC2CCC(CNS(=O)(=O)c3cccc4ccccc34)CC2)nc2ccccc12 (stereo unspecified)	?	28µM*	-9%	?	1	.	47µM*	56µM*
CN1CCc2cccc3c2[C@@H]1Cc1ccc(O)c(O)c1-3	28µM*[quencher]	63µM*	28µM*	28µM*	-7	32µM*	59µM*	56µM*

Bioassay records deposited in PubChem by National Center for Advancing Translational Sciences (NCATS).
